In the supplement of paper PMC8728848:
The full list was thinned out, with the strongest signals kept by preference.

Assays:
Experiment in all cases: glycan array binding signal (z-score within array); higher = stronger binding
Conditions in all cases: glycan notation: IUPAC condensed, linker removed
[1] = target: Gal(b1-4)GlcNAc(b1-3)Gal(b1-4)GlcNAc(b1-3)Gal(b1-4)GlcNAc(b1-3)Gal(b1-4)GlcNAc(b1-3)Gal(b1-4)GlcNAc(b1-2)Man(a1-3)[Gal(b1-4)GlcNAc(b1-3)Gal(b1-4)GlcNAc(b1-3)Gal(b1-4)GlcNAc(b1-3)Gal(b1-4)GlcNAc(b1-3)Gal(b1-4)GlcNAc(b1-2)Man(a1-6)]Man(b1-4)GlcNAc(b1-4)[Fuc(a1-6)]GlcNAc
How it was run: (§1)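 Glycan array binding is given as a within-array Z-score, which can be read as non-binding when negative. The arrays, 3228 of them, came from the Consortium for Functional Glycomics database and were retained only where the protein sequence was available. Z-scores were averaged across arrays of the same protein sequence at different concentrations or buffers and across linkers.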

[2] = target: Gal(b1-4)GlcNAc(b1-3)Gal(b1-4)GlcNAc(b1-3)Gal(b1-4)GlcNAc(b1-3)Gal(b1-4)GlcNAc(b1-3)Gal(b1-4)GlcNAc(b1-2)[Gal(b1-4)GlcNAc(b1-3)Gal(b1-4)GlcNAc(b1-3)Gal(b1-4)GlcNAc(b1-3)Gal(b1-4)GlcNAc(b1-3)Gal(b1-4)GlcNAc(b1-6)]Man(a1-6)[Gal(b1-4)GlcNAc(b1-3)Gal(b1-4)GlcNAc(b1-3)Gal(b1-4)GlcNAc(b1-3)Gal(b1-4)GlcNAc(b1-3)Gal(b1-4)GlcNAc(b1-2)Man(a1-3)]Man(b1-4)GlcNAc(b1-4)[Fuc(a1-6)]GlcNAc
How it was run: as §1

[3] = target: Gal(b1-4)GlcNAc(b1-3)[Fuc(a1-3)GlcNAc(b1-6)]Gal(b1-4)Glc
How it was run: as §1

[4] = target: Gal(b1-4)GlcNAc(b1-6)[Gal(b1-4)GlcNAc(b1-3)]GalNAc
How it was run: as §1

Gal3S(b1-4)GlcNAc = target: Gal3S(b1-4)GlcNAc
How it was run: as §1

[5] = target: Gal3S(b1-4)[Fuc(a1-3)]GlcNAc6S
How it was run: as §1

Gal6P(b1-4)GlcNAc = target: Gal6P(b1-4)GlcNAc
How it was run: as §1

[6] = target: GalNAc(a1-3)GalNAc(a1-3)Gal(a1-4)Gal(b1-4)GlcNAc
How it was run: as §1

GalNAc(b1-4)GlcNAc = target: GalNAc(b1-4)GlcNAc
How it was run: as §1

[7] = target: Glc(a1-6)Glc(a1-6)Glc(a1-6)Glc
How it was run: as §1

[8] = target: GlcNAc(a1-4)Gal(b1-4)GalNAc
How it was run: as §1

[9] = target: GlcNAc(a1-4)Gal(b1-4)GlcNAc(b1-3)Gal(b1-4)GlcNAc(b1-3)Gal(b1-4)GlcNAc
How it was run: as §1

[10] = target: GlcNAc(b1-2)Man(a1-3)[GlcNAc(b1-4)][GlcNAc(b1-2)Man(a1-6)]Man(b1-4)GlcNAc(b1-4)[Fuc(a1-6)]GlcNAc
How it was run: as §1

GlcNAc(b1-3)Gal(b1-4)Glc = target: GlcNAc(b1-3)Gal(b1-4)Glc
How it was run: as §1

[11] = target: GlcNAc(b1-3)Gal(b1-4)GlcNAc(b1-2)Man(a1-3)[GlcNAc(b1-3)Gal(b1-4)GlcNAc(b1-2)Man(a1-6)]Man(b1-4)GlcNAc(b1-4)[Fuc(a1-6)]GlcNAc
How it was run: as §1

[12] = target: GlcNAc(b1-6)Gal(b1-4)GlcNAc
How it was run: as §1

GlcNAc(b1-6)GalNAc = target: GlcNAc(b1-6)GalNAc
How it was run: as §1

Man(b1-4)GlcNAc = target: Man(b1-4)GlcNAc
How it was run: as §1

[13] = target: Neu5Ac(a2-3)Gal(b1-3)GalNAc(b1-4)[Neu5Ac(a2-8)Neu5Ac(a2-3)]Gal(b1-4)Glc
How it was run: as §1

[14] = target: Neu5Ac(a2-3)Gal(b1-3)GlcNAc(b1-3)Gal(b1-3)GlcNAc
How it was run: as §1

[15] = target: Neu5Ac(a2-3)Gal(b1-3)GlcNAc(b1-3)GalNAc
How it was run: as §1

[16] = target: Neu5Ac(a2-3)Gal(b1-3)GlcNAc6S
How it was run: as §1

[17] = target: Neu5Ac(a2-3)Gal(b1-4)GlcNAc6S
How it was run: as §1

[18] = target: Neu5Ac(a2-3)Gal(b1-4)[Fuc(a1-3)]GlcNAc(b1-6)[Neu5Ac(a2-3)Gal(b1-3)]GalNAc
How it was run: as §1

[19] = target: Neu5Ac(a2-3)[GalNAc(b1-4)]Gal(b1-4)Glc
How it was run: as §1

[20] = target: Neu5Ac(a2-6)Gal(b1-4)GlcNAc(b1-3)Gal(b1-4)GlcNAc(b1-3)Gal(b1-4)GlcNAc
How it was run: as §1

[21] = target: Neu5Ac(a2-6)Gal(b1-4)GlcNAc(b1-3)GalNAc
How it was run: as §1

[22] = target: Neu5Ac(a2-6)GlcNAc(b1-4)GlcNAc(b1-4)GlcNAc
How it was run: as §1

[23] = target: Neu5Ac(a2-8)Neu5Ac(a2-3)[Gal(b1-3)GalNAc(b1-4)]Gal(b1-4)Glc
How it was run: as §1

[24] = target: Neu5Ac(b2-6)Gal(b1-4)GlcNAc
How it was run: as §1

B1: Threefoil (Haloarcula marismortui) (protein)
chain: GSSHHHHHHHHHHSSGLVPRGSHMGDGYYKLVARHSGKALDVENASTSDGANVIQYSYSGGDNQQWRLVDLGDGYYKLVARHSGKALDVENASTSDGANVIQYSYSGGDNQQWRLVDLGDGYYKLVARHSGKALDVENASTSDGANVIQYSYSGGDNQQWRLVDL
[1]
  glycan array binding signal (z-score): 2.83
[2]
  glycan array binding signal (z-score): 3.49
[3]
  glycan array binding signal (z-score): 3.85
[4]
  glycan array binding signal (z-score): 0.738
Gal3S(b1-4)GlcNAc
  glycan array binding signal (z-score): -0.158
[5]
  glycan array binding signal (z-score): -0.038
Gal6P(b1-4)GlcNAc
  glycan array binding signal (z-score): -0.211
[6]
  glycan array binding signal (z-score): -0.227
GalNAc(b1-4)GlcNAc
  glycan array binding signal (z-score): -0.003
[7]
  glycan array binding signal (z-score): -0.157
[8]
  glycan array binding signal (z-score): -0.271
[9]
  glycan array binding signal (z-score): -0.208
[10]
  glycan array binding signal (z-score): -0.223
GlcNAc(b1-3)Gal(b1-4)Glc
  glycan array binding signal (z-score): -0.299
[11]
  glycan array binding signal (z-score): -0.052
[12]
  glycan array binding signal (z-score): 0.035
GlcNAc(b1-6)GalNAc
  glycan array binding signal (z-score): -0.181
Man(b1-4)GlcNAc
  glycan array binding signal (z-score): 0.763
[13]
  glycan array binding signal (z-score): -0.245
[14]
  glycan array binding signal (z-score): -0.139
[15]
  glycan array binding signal (z-score): -0.266
[16]
  glycan array binding signal (z-score): -0.17
[17]
  glycan array binding signal (z-score): -0.364
[18]
  glycan array binding signal (z-score): 0.108
[19]
  glycan array binding signal (z-score): -0.269
[20]
  glycan array binding signal (z-score): -0.154
[21]
  glycan array binding signal (z-score): -0.163
[22]
  glycan array binding signal (z-score): -0.141
[23]
  glycan array binding signal (z-score): -0.146
[24]
  glycan array binding signal (z-score): -0.309
